CHX counter – affects cycloheximide protein synthesis inhibition readout, counter-screen. hit rate 12% among 300,000. cell reporter, cycloheximide protein synthesis inhibition counterscreen. max response, %. AID 2314; in the data active means max response mostly above about 13%, no sharp cut-off; inactive means mostly below about 14%; further: read at 38.3 µM for the half of the compounds with a filed dose
Pf growth 48h – inhibits P. falciparum growth in the first generation, 48 h; Potency, µM (highest dose often 28.7 µM), actives largely listed as inhibitors; hit rate 5.9% among 310,000; P. falciparum luciferase growth in erythrocytes, 48 h
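Luciferase-expressing P. falciparum in infected erythrocytes (2% hematocrit, 0.1% parasitemia final) in RPMI 1640/0.5% Albumax were exposed to compound for 48 hours at 37 C, 5% CO2; growth read as luminescence.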
Shiga inhibitor – blocks Shiga toxin action in Vero cells. Vero cells, Shiga toxin protein synthesis inhibition reporter. inhibition, % at 38.7 µM. hit rate 9.2% among 290,000; in the data active means inhibition mostly above about 28%, no sharp cut-off; inactive means mostly below about 43%
Lassa entry inh – blocks Lassa virus binding to or entry into cells. Lassa virus pseudotype entry inhibition, cell reporter. Potency, µM (top dose mostly 37.9 µM), usual class: inhibitors. hit rate 1.2% among 300,000; calls by dose curve; tested in HEK293 cells; further: nearly all actives have a fitted effect of over 50% in size
Marburg entry inh – inhibitors of Marburg virus binding or cell entry; Marburg virus pseudotyped entry inhibition, cell reporter; Potency, µM (highest dose often 37.8 µM), actives largely listed as inhibitors; hit rate 1.8% among 300,000; calls by dose curve; tested in HEK293 cells
Pf growth 96h – P. falciparum growth inhibition at 96 hour, primary screen for plastid delayed-death inhibitors | P. falciparum luciferase reporter growth, 96 h | Potency, µM (series often up to 28.7 µM), actives largely listed as inhibitors | hit rate 6.9% among 320,000
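Two-generation exposure (96 h) targets delayed-death phenotype. Reporter parasites carrying integrated firefly luciferase, in red cells at 2% hematocrit and 0.05% parasitemia final, kept at 37 C, 5% CO2; luminescence loss indicates inhibition.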
Numbers stand for hits; – = inactive; ? = inconclusive; · = not tested or not shown; [ ] = dose if it differs, or a comment. Most compounds without a hit are left out; they make up all but 19% or so of the library. Unless noted, the call rests on the fitted dose curve; in most records, active means well fitted inhibition curve with a large enough effect; inconclusive means small, poorly fitted or top-dose-only effect, or another doubt; inactive means no such curve, though single readings can be large or run the other way.

SMILES	CHX counter	Pf growth 48h	Shiga inhibitor	Lassa entry inh	Marburg entry inh	Pf growth 96h
COc1cc(-n2c(N)c(C(=O)NCc3ccco3)c3nc4ccccc4nc32)cc(OC)c1OC	–	11.7µM	–	–	?	13.1µM
CCN(CC)c1ccc(CNc2ccc(Br)cn2)cc1	33	–	88	?	?	?
Cc1ccc(C)n1-c1nn(S(=O)(=O)c2ccccc2)c2cccc(F)c12	–	?	–	–	?	?
COC(=O)C1=C(c2ccc(-c3ccccc3)c(F)c2)C[C@@H]2CC[C@H]1N2C(=O)NCCOc1ccccc1	·	3.3µM	·	·	·	?
Fc1cccc(-c2n[nH]c(=S)n2-c2ccccc2)c1	–	–	·	·	·	–
Cc1ccc(OCc2cc(C(=O)N(C)Cc3cnc4ccccn34)no2)cc1C	20.2	–	–	·	·	?
O=C(COc1cccc(Cl)c1)Nc1nc(-c2ccc(S(=O)(=O)N3CCOCC3)cc2)cs1	–	8.28µM	–	?	?	9.28µM
COc1cc(Cl)ccc1OCc1cc(C(=O)NC(C)Cc2cnccn2)no1 (centres undefined)	42	–	70	?	?	–
COc1ccc(S(=O)(=O)N2CCN(Cc3cccnc3)CC2)cc1	–	–	–	·	·	–
CC1CCCC(NC(=O)COC(=O)CSc2ccc3ccccc3c2)C1C (centres undefined)	–	–	–	–	–	–
OC[C@@H](O)[C@@H](O)CO	·	–	·	·	·	–
Cc1ccnc(NC(=O)CCC(=O)N(CC(=O)NCCc2ccccc2)Cc2ccco2)c1	–	?	–	–	–	?
CC(C)(C)C(=O)N(Cc1ccc(Cl)cc1)c1cnccn1	–	3.3µM	–	·	·	5.2µM
CC1CC(C)CN(C(=O)c2ccc3c(c2)OCCO3)C1 (centres undefined)	·	2.9µM	·	–	–	4.7µM
C=CCNc1nc(N)c([N+](=O)[O-])c(Nc2cccc(Cl)c2)n1	–	?	–	·	·	–
Cc1ccccc1S(=O)(=O)Cc1ccc(C(=O)N2CC(C)CC(C)C2)o1 (centres undefined)	–	·	–	·	·	17µM
CCc1cc2cc(OC)ccc2nc1SCC(=O)NNC(=O)c1ccco1	–	–	–	?	?	–
O=C(Cn1cnc2scc(-c3ccc(Cl)cc3)c2c1=O)N1CCOCC1	–	–	–	·	·	–
O=C(Nc1ccc([N+](=O)[O-])cc1)C1COc2ccccc2O1 (centres undefined)	–	?	·	?	?	–
O=[N+]([O-])c1ccc2cn(-c3ccccc3)nc2c1	54	–	52	–	?	–
COC(=O)C1=C(c2ccc(-c3ccccc3)c(F)c2)C[C@@H]2CC[C@H]1N2C(=O)NCC1CC1	·	4.7µM	·	·	·	?
Cc1cc(N=NC(=O)c2ccccc2O)c2ccccc2c1O	40	–	126	–	?	?
C/C(=N\Nc1ccc2nncn2n1)c1cccs1	40.6	–	–	?	–	–
COC(=O)c1ccc(Cl)c(NC(=O)Cc2ccccc2[N+](=O)[O-])c1	–	–	–	–	–	–
CC1CCN(c2nc(-c3cccnc3)nc3scc(-c4ccccc4)c23)CC1	–	–	–	·	·	?
SMILES	CHX counter	Pf growth 48h	Shiga inhibitor	Lassa entry inh	Marburg entry inh	Pf growth 96h
COC(=O)C1=C(c2ccc(F)cc2OCc2ccccc2)C[C@@H]2CC[C@H]1N2C(=O)NCc1ccc(C)cc1	·	9.3µM	·	·	·	?
CCCOC(=O)c1cccc(Nc2nc(-c3cccnc3)nc3ccccc23)c1	–	9.3µM	–	?	10µM	–
CN(Cc1cnccn1)C(=O)CC1C(=O)NCCN1Cc1cccc(Oc2ccccc2)c1 (centres undefined)	–	–	–	·	·	–
O=C1CCC(=O)N1c1nc2n(n1)C(c1ccccc1)C=C(c1ccc(Br)cc1)N2 (centres undefined)	–	–	–	–	–	–[5.75 µM]
CCCCOC(=O)Nc1ccc(OC)cc1S(=O)(=O)N1CCOCC1	–	–	–	–	–	–
Cn1c(=O)[nH]c(=O)c2c1nc(CN1CCN(c3cccc(Cl)c3)CC1)n2CCN1CCOCC1	–	–	–	–	–	–
N#C/C(C(=O)NCc1ccccc1)=C1/N=C(NC(=O)c2ccco2)c2ccccc21	–	?	–	?	–	–
COc1ccc(NC(=O)/C=C/c2ccc(F)cc2)cn1	51	–	108	–	–	–
O=C(CN1CCN(C(=O)c2ccco2)CC1)NCc1ccc(Cl)cc1	–	–	–	–	–	–
CCn1c(=O)n(-c2cccc(Cl)c2)c(=O)c2sc3ccccc3c21	·	·	·	?	–	·
CC1(C)OC(=O)C(=Cc2ccc[nH]2)C(=O)O1	–	?	–	–	–	?
Nc1nc(SCC(=O)Nc2cc(-c3ccccc3)nn2-c2ccccc2)n[nH]1	–	–	–	?	–	·
O=C(CN1C(=O)NC2(CCc3ccccc32)C1=O)c1ccc(F)cc1 (centres undefined)	·	–	·	–	?	–
COn1c(SCc2cccc(Cl)c2)nc2ccccc2c1=O	–	?	–	–	–	10µM
O=C(Nc1ccn(Cc2ccccc2F)n1)c1ccc(COc2cccc(Br)c2)cc1	54	·	71	?	8.9µM	?
COc1ccc(CNC(=O)C2CCCN(C(=O)Nc3ccc(OC)cc3)C2)cc1 (centres undefined)	–	–	–	–	–	–
COc1ccc(-c2nc3ccccc3n2OC(=O)N(C)C)cc1	–	·	–	–	–	?
CCC(NC(=O)c1cc(COc2ccc(Cl)cc2OC)on1)c1ccncc1 (centres undefined)	38	–	76	?	?	–
Cc1ccc(C2=NN(C(=O)CSc3nc4ncc(Cl)cc4[nH]3)C(c3ccco3)C2)cc1 (centres undefined)	14	–	–	–	–	12µM
O=C(O)c1cc(-c2ccccc2)nc(-c2ccccc2)c1	·	–	·	·	·	?
Cc1cccn2c(=O)c(/C=C(\C#N)S(=O)(=O)c3ccccc3)c(Oc3ccc(Cl)cc3)nc12	–	?	–	?	–	12µM
COc1ccc(C2=NN(CN3C(=O)C(=O)c4ccccc43)C(c3ccc(C)cc3)C2)cc1 (centres undefined)	24.8	·	77.7	–	–	?
COc1ccc(N2CCN(c3nc4c(c(=O)[nH]c(=O)n4C)n3CCCc3ccccc3)CC2)cc1	·	·	·	·	–	·
CCOC(=O)c1sc2ncn(/N=C/N(C)C)c(=O)c2c1C	–	–	–	–	–	·
Cc1csc(=O)n1CCC(=O)OCC(=O)Nc1ncc(Cl)cc1Cl	·	–	·	–	–	–
CC(C)(C)c1ccc(C(=O)NC(=S)NCc2ccco2)cc1	24	?	–	·	·	–
Cc1cccc(NC(=O)[C@H](Cc2c[nH]c3ccccc23)NC(=O)[C@@H]2Cc3ccccc3CN2)c1	14	8.3µM	–	·	·	12µM
CCN(C(=O)CCc1nnc2ccc(N3CCC4(CC3)OCCO4)nn12)c1ccccc1	–	–	–	–	–	?
COc1cnc(-c2ccccn2)nc1Sc1ccccc1Cl	–	?	–	?	–	?

From PubChem
